Measured values: the supplement of paper PMC7057948, “A genome-wide approach for identification and characterisation of metabolite-inducible systems” (Nature Communications, 2020)

The compounds below were run on BadR/P_H16_RS27200 cyclohexanecarboxylate biosensor (pEH159) (assay: relative induction of RFP reporter vs primary effector (background-corrected); higher = stronger activation of the biosensor). Details: inducer concentration 5 mM; 6 h; Cupriavidus necator H16; minimal medium + 0.4% gluconate.
Protocol: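 C. necator H16 strains, each carrying one of 21 transcription factor/inducible promoter–mRFP biosensor plasmids, were grown in minimal medium in 96-well plates (robotic platform). Each was exposed to 46 structurally or metabolically related compounds at 5 mM at 30 °C. OD-normalised RFP fluorescence was read 6 h later and expressed as relative induction (%) = 100 × (FL compound − FL uninduced)/(FL primary inducer − FL uninduced); mean of n=4.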
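Also: RFP excited at 585 nm with emission read at 620 nm, culture medium blanks subtracted from fluorescence and absorbance prior to normalisation.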

| Compound | relative induction of RFP reporter [%] |
| --- | --- |
| NCCS(=O)(=O)O [taurine] | -0.635 |
| O=C(O)c1c(O)cccc1O [2,6-dihydroxybenzoate] | 0.241 |
| O=CC(=O)O [glyoxylate] | -0.137 |
| CCC(=O)O [propanoate] | -0.236 |
| NCC(N)C(=O)O (stereo not given) [2,3-diaminopropanoate] | -0.224 |
| O=C(O)CCC(=O)O [succinate] | -0.371 |
| O=C(O)/C=C\C=C/C(=O)O [cis,cis-muconate] | -0.641 |
| NCC(O)C(=O)O (stereo not given) [3-amino-2-hydroxypropanoate] | 0.0183 |
| O=C(O)C1=CCCCC1 [cyclohexene-1-carboxylate] | 80.5 |
| O=C(O)C(O)c1ccccc1 (stereo not given) [mandelic acid] | 0.747 |
| O=C(O)c1cccnc1 [nicotinate] | -0.229 |
| CCCC(=O)O [butyric acid] | 0.491 |
| N[C@@H](CC(=O)O)C(=O)O [L-aspartate] | -0.282 |
| Oc1cccc(O)c1 [resorcinol] | 0.33 |
| Cn1c(=O)c2c(ncn2C)n(C)c1=O [caffeine] | -0.151 |
| O=C(O)/C=C/C(=O)O [fumarate] | -0.161 |
| CC(=O)CCC(=O)O [levulinic acid] | 0.15 |
| CC(N)CC(=O)O (stereo not given) [3-aminobutanoate] | -0.361 |
| NCCc1ccc(O)c(O)c1 [dopamine] | 1.95 |
| O=C(O)c1ccc(O)cc1 [4-hydroxybenzoate] | 0.236 |

| Compound | relative induction of RFP reporter [%] |
| --- | --- |
| O=S(=O)(O)CCO [isethionate] | 0.494 |
| O=C(O)[C@@H](O)[C@@H](O)[C@H](O)[C@@H](O)C(=O)O [glucarate] | -0.576 |
| C[C@H](O)C(=O)O [L-lactate] | 0.636 |
| C[C@H](N)C(=O)O [L-alanine] | -0.206 |
| Cn1cnc2c1c(=O)[nH]c(=O)n2C [theobromine] | 0.638 |
| O=C(O)CC(CC(=O)O)C(=O)O [tricarballylate] | -0.288 |
| O=C(O)C1CCCC1 [cyclopentane-1-carboxylate] | 10.9 |
| Oc1ccccc1O [catechol] | 1.99 |
| O=C(O)CC(=O)C(=O)O [oxaloacetate] | -0.113 |
| O=C(O)CNC(=O)c1ccccc1 [N-benzoylglycine] | -0.675 |
| O=C(O)C1=C[C@@H](O)[C@@H](O)[C@H](O)C1 [shikimate] | 0.552 |
| O=c1cc[nH]c(=O)[nH]1 [uracil] | -0.342 |
| O=c1[nH]cnc2nc[nH]c12 [hypoxanthine] | -0.186 |
| NC(=O)CC[C@H](N)C(=O)O [L-glutamine] | -0.359 |
| C[C@@H](O)C(=O)O [D-lactate] | -0.262 |
| O=C(O)C[C@H](O)C(=O)O [L-malate] | -0.0424 |
| N[C@@H](Cc1c[nH]c2ccccc12)C(=O)O [L-tryptophan] | -0.253 |
| NC(C(=O)O)c1ccccc1 (racemic) [D,L-2-phenylglycine] | -0.673 |
| OC[C@@H](O)[C@@H](O)[C@H](O)[C@H](O)CO [D-mannitol] | -0.47 |
| O=C(O)c1cc(=O)c2ccccc2[nH]1 [kynurenate] | -0.549 |
